Among the data in PubChem BioAssay (EPA / NIEHS) are outcome and AC50 values, retold here.

Activity calls are given as the source filed them. How the source made its calls: active means hit-call score of the fitted dose curve at least 0.9, where 1 is the maximum; inactive means score below 0.9.

This assay in a line: ATG_AP_1_CIS: Attagene CIS-FACTORIAL HepG2 Assay for human Activator Protein 1 (AP-1) (AID 2282931). To be noted: HepG2 Attagene cis-factorial AP-1 reporter mRNA; actives raise or lower the signal. The essentials:
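Fluorescence of labelled PCR fragments separated by capillary electrophoresis gives reporter mRNA levels. HepG2 with transfected cis-regulated reporter units, 24 h exposure; DMSO serves as baseline for bidirectional curve fits.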
As for `CCOS(=O)(=O)OCC`, the compound was called inactive. The same measure, in the same setting: as for `ClC(Cl)(Cl)c1ccccc1`, the entry is “inactive”; as for `CC(C)(C)N(NC(=O)c1ccc(Cl)cc1)C(=O)c1ccccc1`, “inactive”. As to `CCN(CC)c1ccccc1`, the compound was called inactive. Same read-out and setting: as for `CCCCN(CCCC)SN(C)C(=O)Oc1cccc2c1OC(C)(C)C2`, the entry is “inactive”.

Take `CCOP(=S)(OCC)SCSCC`: the outcome was inactive. The same measure, in the same setting: the entry for `CCCCCCCc1ccc(O)cc1` is “inactive”; for `O=C(O)C=CC(F)(C(F)(F)F)C(F)(F)F` it is “inactive”. `CC(Cc1ccc(OCC(=O)O)cc1)NCC(O)c1csc(C(F)(F)F)n1` (centres undefined): the compound was classed as inactive. On to `CCC(C)(C)c1ccc(O)cc1`, for which the AC50 – broadly, the midpoint of the concentration-response curve, whichever way the signal moves – is 49.5 µM (active).

`O=S(=O)(F)C(F)(F)C(F)(F)C(F)(F)C(F)(F)C(F)(F)C(F)(F)C(F)(F)C(F)(F)F`: the call was inactive.

Consider `N#Cc1c(-c2ccc(Cl)cc2)[nH]c(C(F)(F)F)c1Br`, for which the AC50 is 0.0823 µM (active). Still for that read-out and setting: as for `O=P(Oc1ccccc1)(Oc1ccccc1)Oc1ccccc1`, the figure is 52.6 µM (active).

As for `O=[N+]([O-])c1ccc(Cl)c(Cl)c1`, the compound was classed as inactive. Still for that read-out and setting: the entry for `C/C(=N\NC(=O)Nc1cc(F)cc(F)c1)c1ncccc1C(=O)O` is “inactive”; for `Nc1ccc(Cl)cc1` it is “inactive”; for `CC(O)C#N` (centres undefined) it is “inactive”. As for `C=C(C)C(=O)OCC1CO1` (centres undefined), the outcome was inactive. Same read-out and setting: as for `CCCCN(CC)C(=O)SCCC`, the entry is “inactive”.

For `CCCCN(CCCC)N=O`, the call was inactive. Same read-out and setting: as for `ClC(Cl)c1ccccc1`, the entry is “inactive”; as for `c1ccc2c(c1)sc1ccccc12`, “inactive”.

Turning to `Cc1ccc([N+](=O)[O-])cc1C`, the result was inactive. Take `CCC1(c2ccccc2)C(=O)N=C(O)NC1=O` (centres undefined): the compound was called inactive. Regarding `OCC(F)(F)OC(F)(F)C(F)(F)OC(F)(F)CO`, the compound was classed as inactive. Take `CCOP(=S)(Oc1ccc([N+](=O)[O-])cc1)c1ccccc1` (centres undefined): the AC50 was 22.1 µM (active).

Turning to `CCOP(=S)(OCC)SCn1nnc2ccccc2c1=O`, the result was inactive. With `CC(C)(C)OOC(C)(C)C`, the compound was called inactive. Still for that read-out and setting: as for `Nc1ccc(Sc2ccc(N)cc2)cc1`, the entry is “inactive”; as for `CN(C)C(=O)Cl`, “inactive”. As for `CCCCc1ccc(O)cc1`, the AC50 is 148 µM (active). `c1ccc(OP(Oc2ccccc2)Oc2ccccc2)cc1`: the outcome was inactive. Same read-out and setting: the entry for `CC(Cl)(Cl)C(=O)O` is “inactive”; for `OCC(F)(F)OC(F)(F)C(F)(F)OC(F)(F)C(F)(F)OC(F)(F)CO` it is “inactive”. Still for that read-out and setting: the entry for `O=C(O)C1C(C(=O)O)C2(Cl)C(Cl)=C(Cl)C1(Cl)C2(Cl)Cl` (centres undefined) is “inactive”. `O=P1(N(CCCl)CCCl)NCCCO1` (centres undefined): the outcome was inactive. On the same count and under the same terms, as for `O=C(O)C(F)(OC(F)(F)C(F)(F)C(F)(F)F)C(F)(F)F` (centres undefined), the entry is “inactive”; as for `CCCCc1ccccc1`, “inactive”. Same read-out and setting: as for `N#Cc1cc([N+](=O)[O-])ccc1N`, the entry is “inactive”.
